From PubChem BioAssay (NCI) come the findings set out here.

About 79,000 compounds went through this panel and 15% of them were active in at least one assay; those are over-represented in the sample as a whole. Values without a mark were called inactive. The source made the active and inactive calls. Cut-off read from the data, not from the text of the source: active = growth inhibition above about 70%; inactive = the rest.

The experiment can be described thus: NCI Yeast Anticancer Drug Screen. Data for the bub3 strain (AID 167). The note with it: S. cerevisiae bub3 mutant strain, stronger effect = higher value. The method, then:
Growth inhibition of yeast strains with defined genetic alterations is measured as a screen for potential anti-cancer activity. Selected strains with alterations in DNA damage repair or cell cycle control were exposed to compounds and growth inhibition was measured relative to vehicle treated controls. The strain used in this assay is bub3

The mark [1] stands for this setting: at 5.0 µM (retest, dose inferred, filed as 0.5).
[2] abbreviates: at 50.0 µM (retest, dose inferred, filed as 5.0).

Consider `O=C1OC(C2=CC(=O)c3ccccc3C2=O)C(Cl)=C1Cl` (stereo not given), for which the growth inhibition is 3% (at 1.2 µM); -1% (at 3.7 µM); -1% under setting [1]; -2% (at 11.0 µM); 2% (at 33.0 µM); 6% under setting [2]. Besides, the growth inhibition (at 50.0 µM) was 57.4% and the growth inhibition (at 100.0 µM) is 12%.
`O=[N+]([O-])c1ccc2c(c1)/C(=N/N=C1c3ccccc3Cc3ccccc31)c1cc([N+](=O)[O-])cc([N+](=O)[O-])c1-2`: the growth inhibition was 4% (at 1.2 µM); 57% (at 3.7 µM); 63% under setting [1]; 99% (active) (at 11.0 µM); 98% (active) (at 33.0 µM); 98% (active) under setting [2]. The growth inhibition runs as follows: (at 50.0 µM) 85.9% (active); (at 100.0 µM) 91% (active).
As for `O=C(O)c1cc2ccccc2c2c1C(=O)c1ccccc1-2`, the growth inhibition is, setting by setting: (at 1.2 µM) -1%; (at 3.7 µM) 7%; under setting [1], 14%; (at 11.0 µM) 56%; (at 33.0 µM) 95% (active); under setting [2], 96% (active). Further, the growth inhibition (at 50.0 µM) was 90.8% (active) and the growth inhibition (at 100.0 µM) was 94% (active).
Consider `c1ccc2c(c1)sc1c3cnccc3ccc21`, for which the growth inhibition (at 1.2 µM) is 13%; the growth inhibition (at 3.7 µM) was 15%; the growth inhibition under setting [1] is -35%; the growth inhibition (at 11.0 µM) was 24%; the growth inhibition (at 33.0 µM) was 34%; the growth inhibition under setting [2] was -8%. Further, the growth inhibition by setting is: (at 50.0 µM) 44.9%; (at 100.0 µM) 39%.
For the compound `Cc1nc2ccc(N=NN(C)C)cc2[nH]1`, the growth inhibition by setting is: (at 1.2 µM) -6%; (at 3.7 µM) -5%; under setting [1], -19%; (at 11.0 µM) -2%; (at 33.0 µM) 97% (active); under setting [2], 98% (active). The growth inhibition is 87.8% (active) (at 50.0 µM) and 98% (active) (at 100.0 µM).
